What all share (assay): NCI-60 one-dose screen, 48 h (100 = growth as untreated, 0 = no growth, -100 = all killed)
In one assay the test system is SR leukemia. Particulars: 10 µM unless noted.
Another assay has as its system RPMI-8226 leukemia. Particulars: 10 µM unless noted.
For the next assay, the system named is OVCAR-8 ovarian. As to conditions: 10 µM unless noted.
The test system of the next assay is OVCAR-5 ovarian. As to conditions: 10 µM unless noted.
In another assay the test system is OVCAR-4 ovarian. Particulars: 10 µM unless noted.
The next assay concerns SK-OV-3 ovarian. Particulars: 10 µM unless noted.
In a further assay the test system is IGROV1 ovarian. Particulars: 10 µM unless noted.
A further assay has as its system OVCAR-3 ovarian. Particulars: 10 µM unless noted.
The test system of the next assay is HS 578T breast. Particulars: 10 µM.
In a further assay the test system is NCI/ADR-RES ovarian. As to conditions: 10 µM unless noted.
In another assay the test system is T-47D breast. As to conditions: 10 µM unless noted.
The subject of the next assay is BT-549 breast. Particulars: 10 µM unless noted.
For the next assay, the system named is MDA-MB-435 melanoma. Particulars: 10 µM unless noted.
Another assay relates to SW-620 colon. As to conditions: 10 µM unless noted.
The subject of the next assay is MCF7 breast. As to conditions: 10 µM unless noted.
The next assay deals with HCT-116 colon. As to conditions: 10 µM unless noted.
A further assay relates to HCC-2998 colon. As to conditions: 10 µM unless noted.
A further assay deals with KM12 colon. Particulars: 10 µM unless noted.

About 83,000 compounds went through this panel and 20% of them were active in at least one assay; those are over-represented in the sample as a whole.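 The test compound was applied at a single concentration to cells in 96-well plates for 48 hours, and percent growth was recorded.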 Values without a mark were called inactive. Calls of active or inactive are those of the source. Rule for the calls: active = growth percent below 10; inactive = the rest.

As for `COc1ccc2nc(NC(=O)/C(=C/c3cc(OC)c(OC)c(OC)c3)c3ccc(OC)c(OC)c3)sc2c1`, the growth with SR leukemia was 73%; in the assay on RPMI-8226 leukemia it was 96.6%; with OVCAR-8 ovarian, 90%; with OVCAR-5 ovarian, 91.9%; in the assay on OVCAR-4 ovarian, 93.4%; in the assay with SK-OV-3 ovarian, 104%. Also, the growth with IGROV1 ovarian is 81.6%; in the assay on OVCAR-3 ovarian, 84.4%; in the assay on HS 578T breast, 103%; in the assay on NCI/ADR-RES ovarian it was 89%; with T-47D breast it was 74.4%; with BT-549 breast it was 101%. Also, the growth in the assay on MDA-MB-435 melanoma is 101%; with SW-620 colon, 102%; in the assay on MCF7 breast, 87.1%; in the assay on HCT-116 colon it was 96.3%; with HCC-2998 colon it was 113%; in the assay with KM12 colon, 101%.

As for `N#Cc1c(N)c(C(=O)c2ccc3c(c2)OCCO3)n2c1CCCC2`, the growth in the assay on SR leukemia is -20% (active); in the assay on RPMI-8226 leukemia, 4.91% (active); in the assay with OVCAR-8 ovarian it was 31.5%; in the assay with OVCAR-5 ovarian it was 57.9%; in the assay on OVCAR-4 ovarian, 81.2%; in the assay on SK-OV-3 ovarian, 31.3%. The growth in the assay on IGROV1 ovarian is 10.8%; in the assay with OVCAR-3 ovarian, -3.73% (active); in the assay on HS 578T breast, 36.3%; with NCI/ADR-RES ovarian, 8.36% (active); with T-47D breast it was 29.2%; with BT-549 breast, 52.9%. The growth in the assay with MDA-MB-435 melanoma is -48.8% (active); in the assay with SW-620 colon it was 19.3%; in the assay on MCF7 breast it was 18.1%; in the assay with HCT-116 colon, 18.6%; in the assay on HCC-2998 colon, 59.6%; in the assay on KM12 colon it was 24.1%.

Regarding `C=C(C)c1ccc(/C=N/NC(N)=S)cc1`, the growth with SR leukemia is 66.9%; with RPMI-8226 leukemia, 72%; in the assay with OVCAR-8 ovarian it was 81.5%; in the assay on OVCAR-5 ovarian it was 120%; in the assay with OVCAR-4 ovarian it was 83.7%; in the assay with SK-OV-3 ovarian, 125%. Also, the growth in the assay with IGROV1 ovarian is 82.8%; in the assay on OVCAR-3 ovarian it was 101%; in the assay on HS 578T breast it was 65.6%; with NCI/ADR-RES ovarian, 97.8%; in the assay on T-47D breast it was 67.2%; in the assay with BT-549 breast it was 99.4%. Moreover, the growth with MDA-MB-435 melanoma is 87%; in the assay with SW-620 colon it was 97.9%; in the assay with MCF7 breast, 51.1%; with HCT-116 colon it was 84.5%; in the assay with HCC-2998 colon, 110%; in the assay with KM12 colon it was 55.4%.

As for `CN1CCN(Cc2ccc(NC(=O)c3cnc(F)c(C#Cc4cnc(N)c5ncccc45)c3)cc2C(F)(F)F)CC1`, the growth is 13.4% with SR leukemia; 18.2% with RPMI-8226 leukemia; 29.6% in the assay on OVCAR-8 ovarian; 37.2% in the assay with OVCAR-5 ovarian; 16.6% in the assay with OVCAR-4 ovarian; 3.65% (active) in the assay with SK-OV-3 ovarian. Further, the growth was 13.9% with IGROV1 ovarian; 46.2% in the assay with OVCAR-3 ovarian; -10.1% (active) with HS 578T breast; 29.9% in the assay with NCI/ADR-RES ovarian; 30.3% with T-47D breast; 41.9% with BT-549 breast. The growth is 10.2% in the assay with MDA-MB-435 melanoma; 8.66% (active) in the assay with SW-620 colon; 42.6% in the assay on MCF7 breast; 7.2% (active) in the assay with HCT-116 colon; 40.7% with HCC-2998 colon; 11.2% in the assay with KM12 colon.

For the compound `CNC(=O)c1cc(Oc2ccc(NC(=O)c3[nH]c(SC)nc3-c3ccc(F)cc3)cc2)ccn1`, the growth in the assay with SR leukemia is 63.1%; in the assay with RPMI-8226 leukemia, 43.8%; in the assay with OVCAR-8 ovarian it was 69.1%; with OVCAR-5 ovarian, 99.9%; with OVCAR-4 ovarian, 60.8%; in the assay on SK-OV-3 ovarian, 34.1%. The growth was 55% in the assay on IGROV1 ovarian; 88.2% in the assay on OVCAR-3 ovarian; 75.7% in the assay with HS 578T breast; 67.4% with NCI/ADR-RES ovarian; 37% in the assay on T-47D breast; 85.3% in the assay on BT-549 breast. In addition, the growth in the assay with MDA-MB-435 melanoma was 21.2%; in the assay on SW-620 colon, 90.3%; in the assay with MCF7 breast, 66.4%; in the assay on HCT-116 colon it was 62.9%; in the assay with HCC-2998 colon it was 96.9%; in the assay on KM12 colon, 19.4%.

As to `COc1ccc(-c2[nH]nc(N)c2-c2cc(OC)c(OC)c(OC)c2)cc1`, the growth was -23.7% (active) with SR leukemia; -8.96% (active) with RPMI-8226 leukemia; 7.81% (active) with OVCAR-8 ovarian; 38.8% in the assay on OVCAR-5 ovarian; 64.2% in the assay with OVCAR-4 ovarian; 4.97% (active) in the assay on SK-OV-3 ovarian. For the same compound, the growth is 1.08% (active) in the assay with IGROV1 ovarian; -28.3% (active) with OVCAR-3 ovarian; 25.6% with HS 578T breast; -9.45% (active) in the assay with NCI/ADR-RES ovarian; 52.8% in the assay on T-47D breast; 3.37% (active) in the assay on BT-549 breast. Besides, the growth was -69.2% (active) in the assay with MDA-MB-435 melanoma; 23% in the assay on SW-620 colon; 16.3% with MCF7 breast; 6.24% (active) with HCT-116 colon; 1.36% (active) in the assay with HCC-2998 colon; 3.55% (active) in the assay on KM12 colon.

Turning to `COc1ccc(-n2nc(C(=O)NCC(=O)Nc3nc4cc(OC)ccc4s3)c3ccccc3c2=O)cc1`, the growth with SR leukemia was 86.8%; with RPMI-8226 leukemia, 39.1%; in the assay with OVCAR-8 ovarian it was -12.4% (active); in the assay with OVCAR-5 ovarian, 44.6%; in the assay on OVCAR-4 ovarian, -20.4% (active); with SK-OV-3 ovarian it was -18.5% (active). The growth in the assay on IGROV1 ovarian is -3.66% (active); in the assay with OVCAR-3 ovarian, 3.53% (active); with HS 578T breast, -4.47% (active); in the assay with NCI/ADR-RES ovarian it was 1.75% (active); with T-47D breast, 17%; in the assay on BT-549 breast, -23.4% (active). For the same compound, the growth was 42.5% with MDA-MB-435 melanoma; 47.6% in the assay on SW-620 colon; -6.52% (active) in the assay with MCF7 breast; 2.56% (active) in the assay with HCT-116 colon; 55.8% in the assay on HCC-2998 colon; 18.2% with KM12 colon.

In the case of `COc1cc2nccc(Oc3ccc(NC(=O)C4(C(=O)Nc5ccc(F)cc5)CC4)cc3)c2cc1OC(=O)c1ccc(N)cc1`, the growth in the assay with SR leukemia is 9.85% (active); with RPMI-8226 leukemia it was 10.4%; in the assay on OVCAR-8 ovarian, 51.9%; in the assay on OVCAR-5 ovarian it was 31%; in the assay with OVCAR-4 ovarian it was 51.7%; in the assay with SK-OV-3 ovarian it was 69.6%. The growth is 60.7% in the assay on IGROV1 ovarian; 47.5% with OVCAR-3 ovarian; -16.9% (active) in the assay with HS 578T breast; 35.5% in the assay with NCI/ADR-RES ovarian; 19.5% with T-47D breast; 36.1% in the assay on BT-549 breast. Besides, the growth is 33.2% with MDA-MB-435 melanoma; 33.5% with SW-620 colon; 23.8% with MCF7 breast; 23.1% with HCT-116 colon; 25.8% with HCC-2998 colon; 12.3% in the assay with KM12 colon.

The record behind these values is PubChem BioAssay (NCI).
